For 49 compounds, activation results are on record in PubChem BioAssay AID743287 (Broad Institute, 2014).

Structures are written as SMILES. The campaign covered roughly 370,000 compounds. About 2,300 (0.62%) were called active.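 The calls were made as follows: active = lowest replicate activation of at least 40%, so every replicate reaches that level; inactive = the rest.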 For the sample, actives were picked, then their nearest neighbours and some compounds at random.

This assay can be described thus: GLuc luminescence reporter in INS-1E cells, primary screen for activators of glucose-dependent secretion of insulin (AID 743287).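 Also: 0% = median of neutral control wells and 100% = median of IBMX positive control wells.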 Particulars: INS-1E GLuc reporter insulin secretion, 2-3 h, at 16.6 µM, hits give high values.
For the compound `COCc1ccc(CN2CCC(Oc3ccc(C(=O)NCc4ccccn4)cc3)CC2)o1`, the activation is 2.23% (inactive).
With `COc1ccc(/C=C/C(=O)Nc2ccc(C34CC5CC(CC(O)(C5)C3)C4)cc2)cc1OC` the figure was 11.4% (inactive).
With `C=CCc1cccc2cc(C(=O)Nc3ccc(NC(C)=O)cc3)c(=O)oc12` the figure was 6.64% (inactive); with `COC(=O)c1c(C)oc(C)c1S(=O)(=O)NCc1ccc(Cl)cc1`, 15.9% (inactive).
With `COc1ccc(CN(C)C(=O)Cc2ccsc2)c(OC)c1OC` the figure was -7.45% (inactive); with `COc1ccccc1NC(=O)N1CCCCN2[C@@H](CO)[C@@H](c3ccc(C#Cc4ccccc4)cc3)[C@@H]2C1`, -22.8% (inactive).
Regarding `CCOc1ccc(C(C)=O)cc1COC(=O)CN1C(=O)NC2(CCCC2)C1=O`, the activation is 241% (active).
With `Cc1ccc2[nH]c(=O)c(CN(C)S(=O)(=O)c3cccc4nonc34)cc2c1` the figure was 6.21% (inactive).
`CCOc1cc(C(=O)OCC(=O)Nc2cccc(C)c2)ccc1OCC(=O)N1CCOCC1`: the activation is 7.48% (inactive).
With `Cc1noc(C)c1NC(=O)Nc1ccc2c(c1)C(=O)N([C@@H](C)CO)C[C@H](C)[C@@H](CN(C)C)O2` the figure was 11.6% (inactive).
With `CN1c2ccc(-c3ccc(F)cc3)cc2[C@@H]2[C@@H](CCN2C(=O)c2cccnc2)[C@H]1CO` the figure was 18.2% (inactive); with `COc1ccc(C2OCC3(CO2)SC(=O)NC3=O)cc1OC` (centres undefined), 21.8% (inactive); with `Cc1ccc(S(=O)(=O)N(C)c2nc3ccccc3n3c(C(C)C)nnc23)cc1`, 66.1% (active).
With `CN(C)C(=O)[C@@H]1[C@@H](CO)[C@@H]2Cn3c(ccc(-c4ccccc4)c3=O)[C@@H]2N1CCC(F)(F)F` the figure was 21.1% (inactive); with `COc1ccc(CN2[C@@H](CO)[C@@H]3c4ccccc4N(C(=O)Nc4ccccc4)C[C@@H]32)cc1`, -18.4% (inactive).
Consider `Cc1ccccc1S(=O)(=O)N1CC(=O)N2[C@H](CO)[C@@H](c3ccc(C#Cc4ccccc4)cc3)[C@H]2C1`, for which the activation was -6.46% (inactive).
Turning to `CCCCc1nc(NCCN)c(C#N)c2c1CSC(C)(C)C2`, the activation was 44.2% (active).
With `C[C@H](CO)N1C[C@H](C)[C@@H](CN(C)S(=O)(=O)c2cccc(F)c2)Oc2ncc(-c3cccc(F)c3)cc2C1=O` the figure was 3.46% (inactive).
With `CO[C@H]1CN(C)C(=O)c2ccc(NC(=O)c3cc(C)on3)cc2OC[C@@H](C)NC[C@@H]1C`, the activation was 14.3% (inactive).
With `CC(C)NC(=O)N(C)C[C@@H]1OCCCC[C@H](C)Oc2ccc(NC(=O)Nc3ccccc3)cc2C(=O)N([C@H](C)CO)C[C@@H]1C` the figure was -11.5% (inactive); with `CNC(=S)N/N=C/c1ccc(OCc2ccccc2)c(Br)c1`, 107% (active).
With `CC(C)CC#Cc1ccc([C@@H]2[C@@H](CO)N3C(=O)CN(C(=O)c4cnccn4)C[C@@H]23)cc1` the figure was 25.5% (inactive); with `CC(C)NC(=O)N(C)C[C@@H]1Oc2ncc(C3=CCCCC3)cc2C(=O)N([C@H](C)CO)C[C@@H]1C`, -12.5% (inactive); with `COc1ccc(CN2CCCCC2C)cc1OC` (centres undefined), 11.6% (inactive).
`O=C(c1ccccc1F)N1CC(=O)N2[C@H](CO)[C@H](c3ccc(-c4cccnc4)cc3)[C@H]2C1`: the activation was 27.6% (inactive).
On to `CC(C)C#Cc1ccc2c(c1)O[C@H](CN(C)CC1CCOCC1)[C@@H](C)CN([C@H](C)CO)S2(=O)=O`, for which the activation was -18.8% (inactive).
With `CCCCCN1CC(O)=C(c2nc(-c3ccc(Cl)cc3)cs2)C1=N` the figure was 35.7% (inactive); with `CC(C)CC#Cc1ccc([C@H]2[C@H]3CN(C(=O)c4cnccn4)CC(=O)N3[C@H]2CO)cc1`, 54.1% (active); with `Cc1ccc(COC(=O)CN2C(=O)NC3(CCCC3)C2=O)cc1`, 6.93% (inactive).
With `Cc1onc(-c2c(F)cccc2Cl)c1C(=O)Nc1cccc(S(=O)(=O)N2CCCCC2)c1` the figure was -9.79% (inactive).
`CC(C)NC(=O)Nc1ccc2c(c1)C(=O)N(C)[C@H]1CC[C@H](CC(=O)NCC3CCCCC3)O[C@@H]1CO2`: the activation was 5.93% (inactive).
With `O=C(C[C@@H]1CC[C@@H](NC(=O)C2CC2)[C@@H](CO)O1)NCc1ccccc1Cl` the figure was -6.27% (inactive); with `S=c1[nH]nc(-c2ccccc2)n1/N=C/c1c[nH]c2ccccc12`, 41.8% (active); with `CCC(=O)Nc1ccc2c(c1)C(=O)N(C)C[C@H](OC)[C@@H](C)CN(Cc1nccs1)[C@H](C)CO2`, 5.56% (inactive).
With `COc1cccc(S(=O)(=O)N2CCC3(CC2)CN[C@H](CO)c2c3c3ccc(OC)cc3n2C)c1` the figure was -2.73% (inactive); with `COc1ccc2c3c([nH]c2c1)[C@H](CO)N(CC1CC1)CC31CN(C(=O)Nc2cccc(F)c2)C1`, -17.2% (inactive).
On to `CCOC(=O)c1sc2nc(C)nc(SCC(N)=O)c2c1C`, for which the activation was 13.1% (inactive).
With `CN(C)C(=O)C[C@H]1CC[C@@H](NC(=O)Nc2cccc(F)c2)[C@H](CO)O1` the figure was 3.3% (inactive); with `COc1ccc(CNC(=O)COC(=O)CCS(=O)(=O)c2ccc(C)cc2)cc1OC`, 45.1% (active).
With `COc1cccc(CNC(=O)c2cc3c(c(-c4cccc(-c5ccc(C#N)cc5)c4)n2)[C@@H](CCO)N([S@](=O)C(C)(C)C)C3)c1` the figure was 11.4% (inactive).
Regarding `Cc1nc2ccccn2c(=O)c1NC(=O)c1cccs1`, the activation is 3.74% (inactive).
For `CC(=O)Nc1cc(-c2ccccc2F)cn2c(-c3cccc(C(F)(F)F)c3)cnc12`, the activation is 2.99% (inactive).
With `CCc1cnc(N2[C@H](C#N)[C@H](c3ccccc3-c3ccccc3C)[C@H]2CO)s1` the figure was -14.3% (inactive); with `O=c1c2ccccc2c(-c2ccccc2)nn1-c1ccccn1`, 53.1% (active).
`C[C@H]1CCCCO[C@@H](CN(C)Cc2ccc3c(c2)OCO3)[C@@H](C)CN([C@@H](C)CO)C(=O)c2cc(NS(=O)(=O)c3ccc(F)cc3)ccc2O1`: the activation is -26% (inactive).
Regarding `COc1ccc(CNC(=O)COC(=O)c2ccc(C)c(S(=O)(=O)N3CCOCC3)c2)cc1OC`, the activation was 16.8% (inactive).
On to `C[C@H](CO)N1C[C@H](C)[C@H](CN(C)S(C)(=O)=O)Oc2ncc(C#CCN(C)C)cc2C1=O`, for which the activation was 18.2% (inactive).
Take `Cc1c(C(=O)N(C)CCc2cnn(C)c2)oc2c(F)cccc12`: the activation was 44.6% (active).
Regarding `C[C@@H]1CN([C@H](C)CO)C(=O)c2cc(C#Cc3ccncc3)cnc2O[C@H]1CN(C)Cc1ccncc1`, the activation is 9.79% (inactive).
